Test systems include HCT-15 colon; HT29 colon; SNB-75 CNS; SNB-19 CNS; U251 CNS; PC-3 prostate; UACC-62 melanoma; LOX IMVI melanoma; SK-MEL-28 melanoma; SK-MEL-5 melanoma.
Experiment in all cases: NCI-60 one-dose screen, 48 h (100 = growth as untreated, 0 = no growth, -100 = all killed)
Common to all, as to details: 10 µM unless noted

The structures appear in SMILES notation. Compounds without any hit were thinned out: in the full panel of roughly 83,000, 20% have a hit.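 48-hour exposure, single concentration, 96-well plates; percent growth endpoint where 0 means no net growth. Active: below 10.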 Values without a mark were called inactive. Activity calls are given as the source filed them.

On to `C=CCO[C@H]1CO[C@H]2[C@@H]1OC[C@@H]2Oc1ccc(Nc2ccnc(Nc3ccc(O[C@H]4CO[C@H]5[C@@H]4OC[C@@H]5OCC=C)c(Cl)c3)n2)cc1Cl`, for which the growth with HCT-15 colon is -78.5% (active); with HT29 colon, -5.18% (active); with SNB-75 CNS, 0.0674% (active); in the experiment on SNB-19 CNS, -90.3% (active); in the experiment with U251 CNS it was -59.5% (active); in the experiment on PC-3 prostate, 14%. Besides, the growth in the experiment with UACC-62 melanoma is -92.2% (active); in the experiment on LOX IMVI melanoma, -95% (active); with SK-MEL-28 melanoma, -80.3% (active).

Take `CC(=O)Nc1ccc(-c2cc3c(NCc4ccc(F)cc4)ncnc3s2)cc1`: the growth is 88.8% with HCT-15 colon; 102% in the experiment with HT29 colon; 70.1% in the experiment on SNB-75 CNS; 57.8% in the experiment with SNB-19 CNS; 77.6% with U251 CNS; 81% with PC-3 prostate. In addition, the growth in the experiment on UACC-62 melanoma is 73%; in the experiment with LOX IMVI melanoma, 82.4%; in the experiment on SK-MEL-28 melanoma it was 93.5%.

With `CCCCOc1nc2ccc(Cl)cc2cc1/C=C/C(=O)/C=C1/CC(c2cc3cc(Cl)ccc3nc2OCCCC)Nc2ccccc2N1` (stereo unspecified), the growth in the experiment on HCT-15 colon is 94.1%; with HT29 colon it was 101%; in the experiment on SNB-75 CNS, 86.2%; in the experiment on SNB-19 CNS, 99.1%; in the experiment with U251 CNS it was 96.4%; with PC-3 prostate, 91.6%. The figures for the growth with UACC-62 melanoma, with LOX IMVI melanoma and with SK-MEL-28 melanoma were 89.1%, 94.4% and 105%, respectively.

For the compound `CCCCS(=O)(=O)Oc1ccc(-c2nc(C)c(C(=O)OCC)s2)cc1C=O`, the growth with HCT-15 colon was 50.6%; in the experiment on HT29 colon, 18.5%; with SNB-75 CNS it was 89%; with SNB-19 CNS, 53.8%; with U251 CNS, 49.6%; in the experiment with PC-3 prostate, 53.9%. In addition, the values for the growth in the experiment on UACC-62 melanoma, in the experiment on LOX IMVI melanoma and in the experiment with SK-MEL-28 melanoma were 64.6%, 28.3% and 90%, respectively.

Regarding `C=C1c2c(C)nn(-c3ccc(N)cc3)c2N(C)C23CC1C1(C)c4c(C)nn(-c5ccc(N)cc5)c4N(C)C(C)(CC12)C3` (stereo unspecified), the growth is 38.5% in the experiment with HCT-15 colon; 61.7% in the experiment on HT29 colon; 109% in the experiment with SNB-75 CNS; 80.7% in the experiment on SNB-19 CNS; 79.1% in the experiment with U251 CNS; 53.1% in the experiment on PC-3 prostate. The growth was 52.9% with SK-MEL-5 melanoma, 77.1% in the experiment with UACC-62 melanoma and 85.1% in the experiment with SK-MEL-28 melanoma.

For the compound `Cn1ccnc1C(=O)/C=C/c1ccc(C(=O)Nc2ccc(S(F)(F)(F)(F)F)cc2)cc1`, the growth in the experiment on HCT-15 colon was 3.65% (active); with HT29 colon, 12%; with SNB-75 CNS, 12.2%; with SNB-19 CNS it was 9.4% (active); in the experiment with U251 CNS it was -6.93% (active); in the experiment on PC-3 prostate it was 17.4%. In addition, the figures for the growth with UACC-62 melanoma, with LOX IMVI melanoma and in the experiment on SK-MEL-28 melanoma were 53.5%, -79.5% (active) and 79.5%, respectively.

For the compound `Clc1cnc(Nc2ccc(OCCN3CCCC3)cc2)nc1NCc1ccco1`, the growth was 6.01% (active) with HCT-15 colon; 11.3% with HT29 colon; -3.83% (active) in the experiment on SNB-75 CNS; 38.6% in the experiment with SNB-19 CNS; 19.6% in the experiment with U251 CNS; 28.7% in the experiment with PC-3 prostate. Also, the growth in the experiment on SK-MEL-5 melanoma is 46.1%; with UACC-62 melanoma, 46.5%; in the experiment on SK-MEL-28 melanoma, 51.7%.

Turning to `COC(=O)c1ccc(CSc2nnc(-c3ccncc3)o2)cc1`, the growth was 108% with HCT-15 colon; 109% with HT29 colon; 81.9% in the experiment on SNB-75 CNS; 110% with SNB-19 CNS; 104% in the experiment with U251 CNS; 87.5% in the experiment with PC-3 prostate. For the same compound, the growth with SK-MEL-5 melanoma is 112%; with UACC-62 melanoma, 97.5%; with SK-MEL-28 melanoma, 107%.

`COc1ccc(/C(C)=C(\c2ccc(Cl)cc2)c2ccc(OCCN3CCCCCC3)cc2)cc1F`: the growth was -23.9% (active) in the experiment with HCT-15 colon; 10% with HT29 colon; 75.6% with SNB-75 CNS; 65.9% with SNB-19 CNS; 39.8% in the experiment on U251 CNS; 41% in the experiment with PC-3 prostate. Also, the growth with UACC-62 melanoma is 48.2%; in the experiment with LOX IMVI melanoma it was -47% (active); in the experiment with SK-MEL-28 melanoma, 26%.

Consider `C=C(CNCCc1ccc(O)cc1)[C@@H]1CC[C@]2(COC3CCCCO3)CC[C@]3(C)[C@H](CC[C@@H]4[C@@]5(C)CCC(N)C(C)(C)[C@@H]5CC[C@]43C)[C@@H]12` (stereo partly specified), for which the growth with HCT-15 colon was -93% (active); in the experiment on HT29 colon, -93.8% (active); with SNB-75 CNS, -88% (active); in the experiment with SNB-19 CNS, -85.8% (active); in the experiment on U251 CNS it was -91.7% (active); with PC-3 prostate, -91% (active). Also, the growth in the experiment on SK-MEL-5 melanoma was -97.9% (active); with UACC-62 melanoma, -87% (active); with SK-MEL-28 melanoma, -94.9% (active).

As to `O=C1c2cccc3c(-c4ccc(-c5nc6c7ccccc7c7ccccc7c6[nH]5)cc4)ccc(c23)C(=O)N1CCN1CCNCC1`, the growth is 40.9% in the experiment on HCT-15 colon; 5.47% (active) in the experiment with HT29 colon; 103% in the experiment with SNB-75 CNS; 103% with SNB-19 CNS; 62.1% in the experiment on U251 CNS; 66.6% in the experiment on PC-3 prostate. Besides, the growth was 106% with UACC-62 melanoma, -55.8% (active) in the experiment with LOX IMVI melanoma and 119% in the experiment on SK-MEL-28 melanoma.

For the compound `COc1ccc(Cn2cnc3cc(C(=O)Nc4cccc5ccccc45)ccc32)c(OC)c1`, the growth with HCT-15 colon was 3.1% [30 µM] (active); in the experiment with HT29 colon it was 8.08% [30 µM] (active); in the experiment on SNB-75 CNS, 35.4% [30 µM]; in the experiment with SNB-19 CNS it was 21.5% [30 µM]; with U251 CNS, 17.5% [30 µM]; in the experiment with PC-3 prostate, 17.4% [30 µM]. Besides, the growth is 14.8% [30 µM] with UACC-62 melanoma, 12.1% [30 µM] in the experiment on LOX IMVI melanoma and 60.6% [30 µM] with SK-MEL-28 melanoma.

With `O[C@H]1CO[C@H]2[C@@H]1OC[C@@H]2Oc1ccc(Nc2ccnc(Nc3ccc(O[C@H]4CO[C@H]5[C@@H]4OC[C@@H]5O)c(Cl)c3)n2)cc1Cl`, the growth in the experiment with HCT-15 colon is 26.4%; in the experiment on HT29 colon, 9.26% (active); with SNB-75 CNS, -1.57% (active); in the experiment with SNB-19 CNS, 7.59% (active); in the experiment on U251 CNS it was 7.71% (active); with PC-3 prostate, 15.7%. Moreover, the figures for the growth in the experiment with UACC-62 melanoma, in the experiment on LOX IMVI melanoma and in the experiment on SK-MEL-28 melanoma were -74% (active), -8.35% (active) and 20.4%, respectively.

With `O=C1/C(=C/c2ccc([N+](=O)[O-])cc2)COc2ccc(O)c(O)c21`, the growth in the experiment with HCT-15 colon was -45.9% (active); in the experiment with HT29 colon it was 4.87% (active); with SNB-75 CNS it was 18.8%; with SNB-19 CNS it was 15%; in the experiment on U251 CNS it was -34.7% (active); in the experiment with PC-3 prostate, -6.72% (active). Also, the growth was -19.2% (active) with UACC-62 melanoma, -75.5% (active) in the experiment on LOX IMVI melanoma and 54.6% with SK-MEL-28 melanoma.

The values above are taken from PubChem BioAssay (NCI).
